Measurements taken from ChEMBL document CHEMBL3988442, “University of Dundee, Small-Polar-MMV Screening Library” (2021).
Hit rate of the full screen: of about 48,000 compounds, about 13,000 (27%) showed an effect of 50% or more. The list shows a part of the results.

Each molecule was assayed on Wolbachia pipientis (assay: Anti-Wolbachia Cell-Based Screen). Conditions: 5 µM.
Assay type: functional
Parameters: scale not given: in the data most compounds retested in dose-response had high values

In order of rising “Percent Effect” value:
1. Cc1ccc(-n2cc(CN3CCOCC(CN(C)C)C3)cn2)cc1C (stereo not drawn)  -29.82%
2. CCCS(=O)(=O)N1CC[C@H]2O[C@H](c3nnc(C)o3)CC[C@H]21  -25.7%
3. CCNC(=O)NC[C@H]1COCc2nc3cc(C)ccc3n21  -20.29%
4. N#Cc1cccc(N2CCC3(CCC(=O)N(CC4CCCO4)C3)CC2)n1 (stereo not drawn)  -19.35%
5. CCCN1CCCN(C(=O)Nc2ccc3c(c2)OCO3)CC1  -18.65%
6. N#Cc1cccc(N2CCC3(CCC(=O)N(CC(N)=O)C3)CC2)n1  -17.91%
7. Cc1ccc(C(=O)NC(CN2CCCC2=O)c2ccccc2)c(=O)[nH]1 (stereo not drawn)  -15.69%
8. CC(O)c1cccc(N2CCC3(CCC(=O)N(CC(N)=O)C3)CC2)n1 (stereo not drawn)  -13.92%
9. O=C(c1ccon1)N1CCc2ncnc(NCc3ccccn3)c2CC1  -13.25%
10. O=C(Nc1cccc(N2CCCC2)c1)C1CCCN1c1nccs1 (stereo not drawn)  -13.09%
11. CS(=O)(=O)CCSCc1cccc2cccnc12  -12.23%
12. O=C(c1cccc(CO)n1)N1CCOC(c2ccc(Cl)c(Cl)c2)C1 (stereo not drawn)  -12.21%
13. O=C(C1CCCN1c1ncnc2ccsc12)N1CCSCC1 (stereo not drawn)  -9.281%
14. OCc1ccc(-c2nccn2CCC2=CCCCC2)o1  -8.705%
15. N#Cc1cc(NC(=O)c2cc[nH]n2)ccc1N1CCC(O)CC1  -7.892%
16. Cc1cc(C(=O)NC2CCCN(c3ccccc3)C2=O)on1 (stereo not drawn)  -7.232%
17. COc1ccccc1CC(=O)NCCCN1CCCC1C(=O)N(C)C (stereo not drawn)  -7.215%
18. Cc1ccc(C(=O)NCC2CCN(C)c3ccccc32)c(=O)[nH]1 (stereo not drawn)  -6.721%
19. Cn1cc(NC(=O)c2cc[nH]n2)cc(Cl)c1=O  -6.664%
20. CS(=O)(=O)NCC(=O)NC1(c2ccc(Cl)c(Cl)c2)CC1  -6.64%
21. CCN1C(=O)CCC12CCN(S(=O)(=O)c1ccccc1)CC2  -5.531%
22. CCN(CC)C(=O)c1cnc(Sc2nccn2C)c(Cl)c1  -3.996%
23. CN(CC(=O)Nc1cc(-n2nnnc2C2CC2)ccc1F)C1CCC1  -0.6608%
24. CCCc1nc(C)cc(N2CCC3(CCC(=O)N(C4CC4)C3)CC2)n1  -0.6506%
25. c1cncc(-c2noc(CCNc3ncnc4c3CCNCC4)n2)c1  -0.2436%
26. COc1ccc(-c2cc(CC3(NCc4ccc(C)o4)COC3)no2)cc1  0%
27. CCc1ccc(C(=O)NC2CCN(c3cnn(C)c3)C2=O)o1 (stereo not drawn)  0.5002%
28. CCc1ccc(NC(=O)c2cnc(N3CCN(C)CC3)nc2C)cc1  0.5656%
29. c1cncc(-c2noc(CNc3ncnc4c3CCNCC4)n2)c1  1.079%
30. COCc1noc(CCNc2ncnc3c2CCNCC3)n1  1.85%
31. CCc1ccc(C(=O)Nc2cc(N3CCNC3=O)ccc2Cl)o1  2.04%
32. CN(CC(N)=O)C(=O)c1cnc(-c2ccc(Cl)s2)s1  2.419%
33. CC(=O)N1CCN(c2ccccc2CNc2cc(F)cc(F)c2)CC1  2.493%
34. CC(=O)c1ccc(N2CCC3(CCC(=O)N(C4CC4)C3)CC2)nc1  5.2%
35. CN(Cc1ccon1)C(=O)C1CC(=O)N(Cc2ccncc2)C1 (stereo not drawn)  7.553%
36. CC(C)Cc1noc(CNc2cc3c(cc2Cl)OCCCO3)n1  11.73%
37. CCN(Cc1noc(C)n1)C(=O)C(c1ccccc1C)N(C)C (stereo not drawn)  20.53%
38. O=C(NCCOc1ccc2c(c1)CCC2)N1CCS(=O)(=O)CC1  35.32%
39. CC(C)N(CC(N)=O)Cc1c(Cl)ccc2cccnc12  35.48%
40. CC(O)c1cccc(N2CCC3(CCC(=O)N(C4CCCC4)C3)CC2)n1 (stereo not drawn)  47.1%
41. CCc1ccc(C(=O)Nc2ccc3c(c2)N(C)CCN(C)C3)o1  68.84%
42. CCOC(=O)c1cccc(N2CCCC3(CCC(=O)N(C4CC4)C3)C2)n1 (stereo not drawn)  78.13%
43. CN1CCN(C)c2cc(NC(=O)c3cc[nH]n3)ccc2C1  95.27%
44. CC(=O)N1CCCN(C(=O)NCCOc2ccc3c(c2)OCO3)CC1  96.11%
45. Cc1ccc(-c2cc(CNc3ncnc4c3CCNCC4)no2)cc1  96.68%
46. Clc1ccccc1-c1cc(CNc2ncnc3c2CCNCC3)no1  100.4%
47. CC(C)c1cccc(N2CCCC3(CCC(=O)N(C4CC4)C3)C2)n1 (stereo not drawn)  105.3%
48. N#Cc1cccc(N2CCCC3(CCC(=O)N(C4CCCC4)C3)C2)n1 (stereo not drawn)  106.1%
49. Cc1cc(C(=O)Nc2ccc3c(c2)N(C)CCN(C)C3)on1  108.1%
50. Cl.O=C(O)[C@@H]1CCCN1c1nccc(Nc2ccccc2)n1  110.6%
51. Cc1ccc(C(=O)Nc2ccc3c(c2)N(C)CCN(C)C3)c(=O)[nH]1  112.4%
52. COc1ccc(-c2cc(CNc3ncnc4c3CCNCC4)no2)cc1  113.1%
53. CN1CCCN(C(=O)NCCOc2ccc3c(c2)OCO3)CC1  115.1%
